Screens: PubChem, National Center for Advancing Translational Sciences (NCATS)
Pf growth 48h = inhibits P. falciparum growth in the first generation, 48 h. P. falciparum luciferase growth in erythrocytes, 48 h. Potency, µM (series often up to 28.7 µM), most hits filed as inhibitors. 310,000 compounds, 5.9% hits. AID 504832
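Erythrocytes infected with P. falciparum carrying an integrated firefly luciferase reporter (2% hematocrit, 0.1% parasitemia final) were exposed to compounds in RPMI 1640 with 0.5% Albumax at 37 C, 5% CO2. Growth inhibition was scored as reduced luminescence.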
Pf growth 96h = P. falciparum growth inhibition at 96 hours; P. falciparum luciferase reporter growth, 96 h; Potency, µM (top dose mostly 28.7 µM), hits mostly inhibitors; 320,000 compounds, 6.9% hits; AID 504834
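P. falciparum expressing integrated firefly luciferase, in erythrocytes at 2% hematocrit, 0.05% parasitemia, incubated with compounds 96 h at 37 C, 5% CO2. Growth inhibition read as loss of luminescence; two-generation exposure targets delayed-death apicoplast inhibitors.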
SARS PLpro yeast = blocks SARS-CoV papain-like protease in a yeast assay | S. cerevisiae expressing SARS-CoV PLpro, growth rescue | Potency, µM (highest dose often 32.9 µM), hits mostly activators | 330,000 compounds, 0.19% hits; calls by dose curve; note: nearly all actives have a fitted effect of over 55% in size
Sm TGR inh = inhibitors of Schistosoma mansoni thioredoxin glutathione reductase. Q962Y6. purified TGR, DTNB reduction, TNB absorbance 405 nm. Potency, µM (titrated, usually from 114 µM), hits mostly inhibitors. 360,000 compounds, 3% hits; note: nearly all actives have a fitted effect of over 60% in size
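TGR 20 nM + NADPH 100 uM (dispensed conc.), cpd preinc 15 min RT; start with NADPH (500 uM addition) then DTNB (15 mM addition). Kinetic TNB absorbance, 405 nm filter. Four-parameter Hill fit across titration.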
HCMV antiviral = blocks human cytomegalovirus replication; activity change, negative = inhibition, % at 57.5 µM; AID 1259415; HFF cells, HCMV-luciferase reporter, 72 h; stronger effect = lower value; 410,000 compounds, 4.5% hits; in the data active = activity change below about -60%; inconclusive = no clear call, values can overlap the other calls; inactive = above about -39%
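Two-dose cell screen: HFF monolayers treated with compounds and infected with luciferase-expressing HCMV at 1 PFU/cell, 72 h at 37C, then lysed for luciferase measurement.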
HCV inhibitor = HCV inhibition | Huh7.5.1 HCVcc-Cre infection, luciferase reporter, 44 h | Potency, µM (top dose mostly 41.8 µM), usual class: inhibitors | 340,000 compounds, 3.4% hits | AID 651820
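Compounds are dispensed onto cells plated 4 h earlier at 1,000 per well, with HCVcc-Cre virus (about 0.5 moi) added next. Following 44 h of culture, luminescent signal is measured for 15 sec after 15 min with substrate at room temperature.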
Each line names hits and unclear results; the compound was inactive in the other large screens; ! = repeats disagree. In the library only some 15% were active in any assay of this set; here they are far more common. Unless noted, calls come from the whole dose curve; as a rule, active = well fitted curve in the direction sought with a large enough effect; inconclusive = small, poorly fitted or top-dose-only effect, or another doubt; inactive = no such curve, though single readings can be large; an effect the other way counts as inactive or inconclusive.

O=C(Nc1ccc(N2CCOCC2)c(S(=O)(=O)Nc2ccccc2Cl)c1)c1ccc(=O)[nH]n1	none (no result: Pf growth 48h, Pf growth 96h, SARS PLpro yeast, Sm TGR inh)
CCC1=NN(C(=O)c2cccc([N+](=O)[O-])c2)C(O)(c2ccc(C)cc2)C1 (stereo unspecified)	Pf growth 48h 4.1µM
COCCCNC(=O)CCCn1c(=O)c2cccn2c2ccccc21	none (no result: Pf growth 48h, Pf growth 96h, SARS PLpro yeast, HCV inhibitor)
COc1ccc(/C=N/NC(=O)c2c(Br)cnn2C)c2ccccc12	HCV inhibitor inconclusive
CCCN1CCC(=O)N([C@H](CSc2ccc(C)cc2)c2ccccc2)CC1	Pf growth 48h inconclusive, Pf growth 96h inconclusive, Sm TGR inh 45µM
CCOc1ccc(N2C(=O)/C(=C/c3ccc(C)o3)C(=O)NC2=S)cc1	Sm TGR inh 1.4µM
COc1ccc(C(=O)Nc2ccc3oc(-c4cccc(Cl)c4)cc(=O)c3c2O)cc1	Pf growth 48h inconclusive, Pf growth 96h inconclusive, Sm TGR inh inconclusive, HCMV antiviral -67, HCV inhibitor inconclusive
Cc1ccc(-c2cc(C(=O)Nc3cccnc3)c3ccccc3n2)s1	Pf growth 48h 2.62µM, Pf growth 96h inconclusive
COc1cc(O)c(C(CC(=O)N2CCOCC2)c2cc(OC)c(OC)c(OC)c2)c(OC)c1 (stereo unspecified)	Pf growth 48h inconclusive, Sm TGR inh inconclusive
CCOc1cc(N2CCOCC2)c(OCC)cc1NC(=O)COC(=O)/C=C/c1ccc(OC(F)F)cc1	Pf growth 48h inconclusive
NS(=O)(=O)c1cc([C@@]2(O)NC(=O)c3ccccc32)ccc1Cl	none (no result: SARS PLpro yeast, Sm TGR inh, HCMV antiviral, HCV inhibitor)
CCn1cc2nc(SCc3cccc(C(F)(F)F)c3)n(Cc3ccc(OC)cc3)c(=O)c2n1	HCMV antiviral inconclusive (no result: Pf growth 48h, Pf growth 96h, SARS PLpro yeast, HCV inhibitor)
CCN(c1cccc(C)c1)S(=O)(=O)c1ccc2c(c1)N(C(C)=O)CCS2	HCMV antiviral -70, HCV inhibitor 11µM
CCC(=O)N1CCCC(C)(C(=O)NS(=O)(=O)c2cccs2)C1 (stereo unspecified)	none (no result: Pf growth 48h, Pf growth 96h, SARS PLpro yeast, Sm TGR inh, HCV inhibitor)
CCOc1ccc(-c2cc3c(=O)n(CC(=O)Nc4cc(F)ccc4C)ccn3n2)cc1	none (no result: Pf growth 48h, Pf growth 96h, SARS PLpro yeast, HCV inhibitor)
CCOc1ccc(C(=O)c2oc3ccccc3c2NC(=O)Cc2coc3cc(C)cc(C)c23)cc1	none (no result: Pf growth 48h, Pf growth 96h, SARS PLpro yeast, HCV inhibitor)
CCn1c2ccc(C)cc2c2nnc(SCCN3CCCCC3)nc21	HCV inhibitor inconclusive
COc1ccc(CN(C)CC(O)COC(c2ccccc2)c2ccccc2)c(OC)c1OC (stereo unspecified)	Pf growth 48h 10.4µM, Pf growth 96h inconclusive, HCV inhibitor 15.8µM
O=C(COCc1cc(-c2ccc3c(c2)OCO3)on1)N1CCN(c2ccccc2)CC1	Pf growth 96h 10µM
Cc1nn(Cc2ccccc2)c(C)c1C=C1C(=O)NC(=S)NC1=O	Pf growth 96h inconclusive, Sm TGR inh 7.9µM
C=CCc1cccc(/C=N/c2ncccc2O)c1O	Sm TGR inh 28µM
CC1CC(C)CN(C(=O)COC(=O)c2cc(S(=O)(=O)N3CCOCC3)ccc2F)C1 (stereo unspecified)	Pf growth 48h inconclusive, HCV inhibitor inconclusive
Cc1nc2ccc(NC(=O)c3cc([N+](=O)[O-])cc([N+](=O)[O-])c3Cl)cc2s1	Pf growth 48h inconclusive, Sm TGR inh 0.5µM, HCV inhibitor 25µM
CCCN(CCC)CCNC(=O)C1CCN(Cc2nc(-c3ccc(Cl)cc3)oc2C)CC1	Pf growth 48h 4.7µM, Pf growth 96h inconclusive, HCV inhibitor 0.79µM
COc1ccc(-c2oc(=O)n(C)c2-c2ccc(OC)cc2)cc1	Pf growth 48h inconclusive, Pf growth 96h inconclusive
Cn1c(N)c(C(=O)NCc2ccccc2)sc1=S	none
CN1CCCN(C(=O)CSc2nc3cccnc3n2C)CC1	none (no result: Pf growth 48h, Pf growth 96h, SARS PLpro yeast, Sm TGR inh, HCV inhibitor)
Cc1ccnc(NC(=O)Nc2cccc(F)c2)c1	Pf growth 96h 7.4µM
CC1(C(=O)N2CC3(CC(c4cccc(NC(=O)COc5ccc(Cl)cc5)c4)=NO3)C[C@@H]2C(N)=O)CC1 (stereo partly specified)	Pf growth 48h 13.1µM, Pf growth 96h inconclusive, HCV inhibitor inconclusive
COc1ccc(-n2nc(C(=O)NCC(=O)N3CCC4(CC3)OCCO4)c3ccccc3c2=O)cc1OC	Pf growth 48h inconclusive, Pf growth 96h 4.7µM
O=c1[nH]c2cc3c(cc2cc1C(c1nnnn1C1CCCC1)N1CCSCC1)OCCO3 (stereo unspecified)	HCMV antiviral -79
Cc1onc(-c2ccccc2)c1-c1nc2ccccc2c(=O)o1	HCMV antiviral inconclusive (no result: Pf growth 48h)
Cc1cc(NC(=O)CCC2CCCC2)no1	none
